Molecules are shown by their SMILES. Compounds without any hit were thinned out: in the full panel of roughly 83,000, 20% have a hit.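 In brief: 96-well plates, 48 h treatment, single concentration, percent growth endpoint.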 A number with no mark means an inactive call. Active and inactive are the calls of the source. Rule for the calls: active = growth percent below 10; inactive = the rest.

Among the test systems are SR leukemia; RPMI-8226 leukemia; OVCAR-8 ovarian; OVCAR-5 ovarian; OVCAR-4 ovarian; SK-OV-3 ovarian; IGROV1 ovarian; OVCAR-3 ovarian; HS 578T breast; NCI/ADR-RES ovarian; T-47D breast; BT-549 breast; MDA-MB-435 melanoma; SW-620 colon; MCF7 breast; HCT-116 colon; HCC-2998 colon; KM12 colon.
Experiment in all cases: NCI-60 one-dose screen, 48 h (100 = growth as untreated, 0 = no growth, -100 = all killed)
Settings in all cases: 10 µM unless noted

For `CCCCCCCCOC(=O)CC[C@@H](C)[C@H]1CC[C@H]2[C@@H]3[C@H](OC(=O)CCN)C[C@@H]4C[C@H](OC(=O)CCN)CC[C@]4(C)[C@H]3C[C@H](OC(=O)CCN)[C@]12C`, the growth in the experiment with SR leukemia was -12.9% (active); with RPMI-8226 leukemia it was 77.8%; in the experiment on OVCAR-8 ovarian, 69.5%; in the experiment with OVCAR-5 ovarian it was 92.1%; in the experiment with OVCAR-4 ovarian, 75.7%; in the experiment on SK-OV-3 ovarian, 90.9%. Besides, the growth with IGROV1 ovarian is 77.2%; in the experiment with OVCAR-3 ovarian, 108%; in the experiment with HS 578T breast, 79.5%; in the experiment with NCI/ADR-RES ovarian it was 101%; with T-47D breast, 88.8%; in the experiment with BT-549 breast it was 124%. The growth is 74.1% in the experiment on MDA-MB-435 melanoma; 20% in the experiment on SW-620 colon; 10.8% with MCF7 breast; 49.3% in the experiment on HCT-116 colon; 84.2% with HCC-2998 colon; 77.8% with KM12 colon.

As to `CC[n+]1ccc2c(c1)C(=O)c1nccc3c1c-2nc1ccccc13`, the growth was 5.79% (active) with SR leukemia; 66.2% in the experiment on RPMI-8226 leukemia; -11.9% (active) in the experiment with OVCAR-8 ovarian; 87.7% in the experiment on OVCAR-5 ovarian; -67.7% (active) in the experiment on OVCAR-4 ovarian; -9.56% (active) with SK-OV-3 ovarian. Besides, the growth with IGROV1 ovarian is 17.1%; with OVCAR-3 ovarian, -14.6% (active); in the experiment on HS 578T breast, -21.8% (active); in the experiment on NCI/ADR-RES ovarian, 75.1%; in the experiment on T-47D breast, 8.59% (active); in the experiment with BT-549 breast it was -82.7% (active). For the same compound, the growth in the experiment on MDA-MB-435 melanoma was 4.27% (active); with SW-620 colon it was 5.32% (active); in the experiment with MCF7 breast, -6.21% (active); in the experiment on HCT-116 colon, -27.8% (active); with HCC-2998 colon, -21% (active); in the experiment on KM12 colon, 8.87% (active).

Turning to `O=C(O)c1ccc2c(c1Sc1ccccc1)C(=O)c1ccccc1C2=O`, the growth in the experiment with SR leukemia was 95.6%; in the experiment on RPMI-8226 leukemia, 106%; in the experiment on OVCAR-8 ovarian, 105%; in the experiment on OVCAR-5 ovarian, 101%; in the experiment on OVCAR-4 ovarian, 92.9%; in the experiment on SK-OV-3 ovarian, 101%. Also, the growth in the experiment with IGROV1 ovarian was 92.2%; in the experiment with OVCAR-3 ovarian, 89.6%; in the experiment on HS 578T breast, 114%; in the experiment on NCI/ADR-RES ovarian, 105%; in the experiment on T-47D breast, 98.6%; with BT-549 breast it was 83.8%. Also, the growth is 73.1% in the experiment on MDA-MB-435 melanoma; 121% with SW-620 colon; 95.4% with MCF7 breast; 98.5% with HCT-116 colon; 105% in the experiment with HCC-2998 colon; 101% in the experiment with KM12 colon.

For `O=C1/C(=C/c2ccccc2)CN(CCC(=O)N2C/C(=C\c3ccccc3)C(=O)/C(=C/c3ccccc3)C2)C/C1=C\c1ccccc1`, the growth in the experiment with SR leukemia is 16.5%; in the experiment with RPMI-8226 leukemia, -18.8% (active); in the experiment on OVCAR-8 ovarian it was 16.9%; with OVCAR-5 ovarian, 91%; with OVCAR-4 ovarian it was 67.8%; with SK-OV-3 ovarian, 51.3%. Further, the growth in the experiment on IGROV1 ovarian is 70.6%; in the experiment with OVCAR-3 ovarian it was 32.8%; in the experiment on HS 578T breast, 58.1%; in the experiment with NCI/ADR-RES ovarian, 76.1%; in the experiment with T-47D breast, 26.6%; with BT-549 breast, 56.3%. In addition, the growth was -40.7% (active) in the experiment with MDA-MB-435 melanoma; 7.07% (active) with SW-620 colon; -2.24% (active) in the experiment with MCF7 breast; -60.6% (active) in the experiment with HCT-116 colon; 26.7% with HCC-2998 colon; 10.1% with KM12 colon.

With `C[C@@]1(N2C(=O)OC[C@@H]2c2ccccc2)C(=O)N([C@H](CC(=O)N2CCC(N3CCCCC3)CC2)C(=O)NCc2cccc(C(F)(F)F)c2)[C@@H]1/C=C/c1ccccc1`, the growth with SR leukemia was -38.4% (active); in the experiment with RPMI-8226 leukemia, 37.1%; in the experiment on OVCAR-8 ovarian, 89.8%; with OVCAR-5 ovarian, 115%; in the experiment with OVCAR-4 ovarian, 66.3%; with SK-OV-3 ovarian, 78.9%. For the same compound, the growth with IGROV1 ovarian was 72.1%; in the experiment with OVCAR-3 ovarian, 73.2%; with HS 578T breast, 66.1%; in the experiment with NCI/ADR-RES ovarian, 81.8%; with T-47D breast it was 27.4%; in the experiment on BT-549 breast it was 78.1%. Besides, the growth is 1% (active) in the experiment with MDA-MB-435 melanoma; 58.5% with SW-620 colon; 25.3% in the experiment with MCF7 breast; 44.9% with HCT-116 colon; 47.3% with HCC-2998 colon; 55.9% with KM12 colon.

`CCc1ccccc1NC(=O)c1sc2nc3c(cc2c1N)C(=O)CCC3`: the growth with SR leukemia is 9.38% (active); in the experiment with RPMI-8226 leukemia, 17.8%; in the experiment on OVCAR-8 ovarian, 24.3%; in the experiment with OVCAR-5 ovarian, 33.5%; in the experiment with OVCAR-4 ovarian, 60.9%; in the experiment with SK-OV-3 ovarian, 6.9% (active). Further, the growth in the experiment on IGROV1 ovarian was 33.3%; in the experiment on OVCAR-3 ovarian, -12.7% (active); with HS 578T breast, 22.6%; in the experiment on NCI/ADR-RES ovarian, 5.24% (active); in the experiment on T-47D breast, 23.2%; in the experiment with BT-549 breast, 48%. Also, the growth was -56.6% (active) in the experiment with MDA-MB-435 melanoma; 25.7% in the experiment with SW-620 colon; 8.92% (active) in the experiment with MCF7 breast; 26.1% in the experiment on HCT-116 colon; 24% with HCC-2998 colon; 25.4% with KM12 colon.

For the compound `CC#CC#Cc1cccc(=O)o1`, the growth with SR leukemia is -9.17% (active); with RPMI-8226 leukemia it was 45.6%; in the experiment with OVCAR-8 ovarian it was 65.8%; in the experiment with OVCAR-5 ovarian, 101%; in the experiment with OVCAR-4 ovarian it was 91.6%; in the experiment with SK-OV-3 ovarian, 104%. Further, the growth in the experiment with IGROV1 ovarian is 65.1%; in the experiment on OVCAR-3 ovarian, 7.67% (active); in the experiment with HS 578T breast, 70.9%; in the experiment on NCI/ADR-RES ovarian, 90.1%; with T-47D breast it was 59.9%; in the experiment with BT-549 breast, 38.1%. The growth is 15.2% with MDA-MB-435 melanoma; 27.3% in the experiment with SW-620 colon; 29% in the experiment on MCF7 breast; 30.9% in the experiment on HCT-116 colon; 95.8% with HCC-2998 colon; 58.8% in the experiment with KM12 colon.

With `COc1cccc2c1C(=O)c1c(O)c3c(c(O)c1C2=O)C[C@@](O)(/C(C)=N/NC(=O)c1ccc(Cl)cc1)C[C@@H]3OC1CC(N)C(O)C(C)O1` (some centres not stated), the growth was -34.1% (active) with SR leukemia; -28.7% (active) in the experiment on RPMI-8226 leukemia; -49.9% (active) in the experiment on OVCAR-8 ovarian; 13.9% in the experiment with OVCAR-5 ovarian; -9.91% (active) with OVCAR-4 ovarian; 5.07% (active) in the experiment on SK-OV-3 ovarian. For the same compound, the growth in the experiment with IGROV1 ovarian is -21.8% (active); in the experiment with OVCAR-3 ovarian, -28.5% (active); in the experiment on HS 578T breast it was -28.4% (active); with NCI/ADR-RES ovarian, 47.8%; with T-47D breast, -11.6% (active); in the experiment on BT-549 breast it was -45.3% (active). For the same compound, the growth with MDA-MB-435 melanoma is -87.3% (active); in the experiment with SW-620 colon it was -36.6% (active); with MCF7 breast, -13.8% (active); in the experiment on HCT-116 colon it was 7.54% (active); in the experiment on HCC-2998 colon it was -45% (active); in the experiment with KM12 colon, -26.2% (active).

For the compound `COc1cc(/C=C2\CN(C(=O)CCN3CCC(=NO)CC3)C/C(=C\c3cc(OC)c(OC)c(OC)c3)C2=O)cc(OC)c1OC`, the growth with SR leukemia is 9.11% (active); in the experiment with RPMI-8226 leukemia, -40.1% (active); in the experiment with OVCAR-8 ovarian it was 1.55% (active); with OVCAR-5 ovarian, -65.4% (active); in the experiment on OVCAR-4 ovarian, -82.4% (active); with SK-OV-3 ovarian, -7.89% (active). For the same compound, the growth in the experiment on IGROV1 ovarian is -53.4% (active); with OVCAR-3 ovarian, -97.6% (active); in the experiment on HS 578T breast, 6.39% (active); in the experiment with NCI/ADR-RES ovarian, 9.97% (active); in the experiment with T-47D breast it was 4.37% (active); in the experiment with BT-549 breast, -81.4% (active). The growth in the experiment on MDA-MB-435 melanoma was -81.9% (active); with SW-620 colon, -74.5% (active); in the experiment on MCF7 breast it was -54.3% (active); with HCT-116 colon, -56.7% (active); with HCC-2998 colon, -79.8% (active); in the experiment on KM12 colon, -83.9% (active).

Source of the values: PubChem BioAssay (NCI).
